Experimental data: PubChem BioAssay (EPA / NIEHS)
Several values for one entry are separate records, joined by “and”; a condition that tells them apart may be missing. Identical values can stand only once. The source holds several records for some structures; these can differ, active in one and inactive in another. Activity calls are given as the source filed them. The calls were made as follows: active = hit-call score of the fitted dose curve at least 0.9, where 1 is the maximum; inactive = score below 0.9.

Tests used:
Conditions in all cases: mRNA level, 48 h; actives raise or lower the signal
[1] = read-out: growth arrest and DNA damage 45 (GADD45A), GADD45A (gene 1647); test: LTEA_HepaRG_GADD45A: Life Technologies and Expression Analysis (LTEA) Assay for growth arrest and DNA damage 45 (GADD45A) using HepaRG (AID 2283458)
Outline: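 HepaRG, 48 h exposure, 8 conc. (top 100 uM, half-log steps), 0.5% DMSO vehicle, duplicates. Read-out: qRT-PCR mRNA level, housekeeping-normalized (ACTB/GAPDH/POLR2A). Curves fit bidirectionally vs DMSO baseline.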

[2] = read-out: Forkhead box O3 (FOXO3), FOXO3 (gene 2309); test: LTEA_HepaRG_FOXO3: Life Technologies and Expression Analysis (LTEA) Assay for Forkhead box O3 (FOXO3) using HepaRG (AID 2283459)
Outline: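 Gene-expression endpoint: FOXO3 transcript level by qRT-PCR in HepaRG cultures treated 48 h with chemicals up to 100 uM (half-log, 0.5% DMSO vehicle).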

[3] = read-out: ABC Transporter (ABCB1), ABCB1 (gene 5243); test: LTEA_HepaRG_ABCB1: Life Technologies and Expression Analysis (LTEA) Assay for ABC Transporter (ABCB1) using HepaRG (AID 2283460)
Outline: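 Human liver HepaRG line treated 48 h with up to 100 uM compound (eight half-log points, 0.5% DMSO); ABCB1 mRNA change fitted bidirectionally against DMSO controls.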

[4] = read-out: growth arrest and DNA damage 45 (GADD45B), GADD45B (gene 4616); test: LTEA_HepaRG_GADD45B: Life Technologies and Expression Analysis (LTEA) Assay for growth arrest and DNA damage 45 (GADD45B) using HepaRG (AID 2283461)
Outline: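 qRT-PCR read-out (Fluidigm TaqMan, housekeeping-normalized) of mRNA change in human HepaRG cells after 48 h chemical exposure; 8-point curve, top 100 uM, half-log steps, 0.5% DMSO vehicle; gain or loss fitted relative to DMSO baseline.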

[5] = read-out: ABC Transporter (ABCC3), ABCC3 (gene 8714); test: LTEA_HepaRG_ABCC3: Life Technologies and Expression Analysis (LTEA) Assay for ABC Transporter (ABCC3) using HepaRG (AID 2283462)
Outline: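 qRT-PCR read-out of ABCC3 transcript, normalized to three housekeeping genes (ACTB, GAPDH, POLR2A), after 48 h chemical exposure of human HepaRG cells. Eight half-log concentrations, highest 100 uM, in 0.5% DMSO; gain or loss fitted relative to DMSO baseline.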

[6] = read-out: ABC Transporter (ABCB11), ABCB11 (gene 8647); test: LTEA_HepaRG_ABCB11: Life Technologies and Expression Analysis (LTEA) Assay for ABC Transporter (ABCB11) using HepaRG (AID 2283463)
Outline: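 Using HepaRG cultures held in 0.5% DMSO, chemicals were tested at half-log dilutions from 100 uM for 48 h. Induction or suppression of ABCB11 mRNA, normalized to ACTB, GAPDH and POLR2A, was fitted bidirectionally against vehicle.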

[7] = read-out: ABC Transporter (ABCC2), ABCC2 (gene 1244); test: LTEA_HepaRG_ABCC2: Life Technologies and Expression Analysis (LTEA) Assay for ABC Transporter (ABCC2) using HepaRG (AID 2283464)
Outline: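 qRT-PCR (TaqMan, Fluidigm array) read-out of ABCC2 mRNA, normalized to three housekeeping genes. Differentiated HepaRG cells were treated 48 h in serum-free induction medium with 8-point half-log series from 100 uM in 0.5% DMSO; curves fitted bidirectionally relative to DMSO.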

[8] = read-out: Broad substrate specificity ATP-binding cassette transporter ABCG2 (Homo sapiens) (UniProt Q9UNQ0); test: LTEA_HepaRG_ABCG2: Life Technologies and Expression Analysis (LTEA) Assay for ABC Transporter (ABCG2) using HepaRG (AID 2283465)
Outline: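 Gene expression of ABCG2 in HepaRG liver cells is quantified by qRT-PCR following 48 h exposure across an eight-point series topping at 100 uM. Values come from bidirectional fitting relative to DMSO vehicle.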

[9] = read-out: ATP-citrate lyase (ACLY), ACLY (gene 47); test: LTEA_HepaRG_ACLY: Life Technologies and Expression Analysis (LTEA) Assay for ATP-citrate lyase (ACLY) using HepaRG (AID 2283466)
Outline: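 ACLY expression changes in human HepaRG liver cells are quantified by qRT-PCR after 48 h exposure to test chemicals (maximum 100 uM, half-log steps). Values are fitted in both directions relative to 0.5% DMSO vehicle.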

[10] = read-out: Peroxisomal acyl-coenzyme A oxidase 1 (ACOX1) gene, ACOX1 (gene 51); test: LTEA_HepaRG_ACOX1: Life Technologies and Expression Analysis (LTEA) Assay for Peroxisomal acyl-coenzyme A oxidase 1 (ACOX1) gene using HepaRG (AID 2283467)
Outline: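 Human HepaRG hepatic cultures, 48 h treatment with test chemicals up to 100 uM. ACOX1 expression read by qRT-PCR relative to 0.5% DMSO vehicle.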

[11] = read-out: Alkaline Phosphatase, Placental (ALPP) gene, ALPP (gene 250); test: LTEA_HepaRG_ALPP: Life Technologies and Expression Analysis (LTEA) Assay for Alkaline Phosphatase, Placental (ALPP) gene using HepaRG (AID 2283468);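 as to AC50: differentiated human HepaRG liver cells in serum-free induction medium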
Outline: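 qRT-PCR readout of ALPP mRNA (Fluidigm TaqMan), normalized to ACTB/GAPDH/POLR2A, after 48 h chemical exposure of HepaRG cells; 8-point half-log series, top 100 uM, 0.5% DMSO vehicle. Bidirectional curve fit versus DMSO baseline.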

[12] = read-out: Bcl-2 (BAD) gene, BAD (gene 572); test: LTEA_HepaRG_BAD: Life Technologies and Expression Analysis (LTEA) Assay for Bcl-2 (BAD) gene using HepaRG (AID 2283469)
Outline: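 Activity values reflect up- or down-regulation of BAD mRNA in human HepaRG hepatic cells treated 48 h in serum-free medium, with eight-point half-log dosing capped at 100 uM and 0.5% DMSO vehicle.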

[13] = read-out: Bcl-2 (BAX) gene, BAX (gene 581); test: LTEA_HepaRG_BAX: Life Technologies and Expression Analysis (LTEA) Assay for Bcl-2 (BAX) gene using HepaRG (AID 2283470)
Outline: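 qRT-PCR read-out of BAX mRNA, normalized to three housekeeping genes, after 48 h chemical exposure of human HepaRG cells in serum-free induction medium; eight-point half-log series, top 100 uM, 0.5% DMSO vehicle; bidirectional fit versus DMSO.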

[14] = read-out: adenosine kinase (ADK) gene, ADK (gene 132); test: LTEA_HepaRG_ADK: Life Technologies and Expression Analysis (LTEA) Assay for adenosine kinase (ADK) gene using HepaRG (AID 2283471)
Outline: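 ADK expression quantified by qRT-PCR, normalised to three housekeeping genes, after 48 h exposure of HepaRG cells to eight concentrations (top 100 uM, half-log steps, duplicate, 0.5% DMSO). Up- or down-regulation fitted relative to vehicle.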

[15] = read-out: Alpha-fetoprotein (AFP) gene, AFP (gene 174); test: LTEA_HepaRG_AFP: Life Technologies and Expression Analysis (LTEA) Assay for Alpha-fetoprotein (AFP) gene using HepaRG (AID 2283472)
Outline: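 qRT-PCR (Fluidigm TaqMan) readout of AFP transcript, normalized to three housekeeping genes, fitted bidirectionally against 0.5% DMSO baseline. HepaRG cells received chemicals for 48 h in serum-free induction medium, top concentration 100 uM, half-log steps.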

[16] = read-out: BCL2L11 (gene 10018); test: LTEA_HepaRG_BCL2L11: Life Technologies and Expression Analysis (LTEA) Assay for Bcl-2 (BCL2L11) gene using HepaRG (AID 2283473)
Outline: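 HepaRG, 48 h exposure, 8-pt half-log series from 100 uM in 0.5% DMSO, duplicates; qRT-PCR (Fluidigm TaqMan) for BCL2L11, housekeeping-normalized; bidirectional curve fit relative to DMSO baseline.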

[17] = read-out: Apolipoprotein A-V (APOA5) gene, APOA5 (gene 116519); test: LTEA_HepaRG_APOA5: Life Technologies and Expression Analysis (LTEA) Assay for Apolipoprotein A-V (APOA5) gene using HepaRG (AID 2283474)
Outline: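 HepaRG, 48 h chemical exposure in serum-free induction medium, 8-pt half-log series (top 100 uM), 0.5% DMSO vehicle, duplicates. Readout: APOA5 mRNA by qRT-PCR, housekeeping-normalized; bidirectional fit vs DMSO baseline.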

[18] = read-out: Apoptosis regulator Bcl-2 (Homo sapiens) (UniProt P10415); test: LTEA_HepaRG_BCL2: Life Technologies and Expression Analysis (LTEA) Assay for Bcl-2 gene using HepaRG (AID 2283475)
Outline: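 qRT-PCR read-out (Fluidigm TaqMan) of BCL2 transcript, normalised to three housekeeping genes, after 48 h chemical exposure of HepaRG cells; 8-point half-log series, top 100 uM, 0.5% DMSO vehicle. Gain or loss of signal fitted relative to DMSO baseline.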

[19] = read-out: Bcl-2 (BID) gene, BID (gene 637); test: LTEA_HepaRG_BID: Life Technologies and Expression Analysis (LTEA) Assay for Bcl-2 (BID) gene using HepaRG (AID 2283476)
Outline: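 HepaRG, 48 h exposure, 8-pt half-log series, top 100 uM, 0.5% DMSO vehicle, duplicates. Readout: BID mRNA by TaqMan qRT-PCR; housekeeping-normalized; bidirectional curve fit vs DMSO baseline.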

[20] = read-out: Caspase-3 (Homo sapiens) (UniProt P42574); test: LTEA_HepaRG_CASP3: Life Technologies and Expression Analysis (LTEA) Assay for cysteine-aspartic acid protease (CASP3) using HepaRG (AID 2283477)
Outline: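 HepaRG, 48 h exposure, 8 conc. (top 100 uM, half-log steps, duplicate), 0.5% DMSO vehicle; qRT-PCR of CASP3 transcript, housekeeping-normalised (ACTB/GAPDH/POLR2A); bidirectional curve fit vs DMSO baseline.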

Chain of Caspase-3 (Homo sapiens) (P42574 whole entry, looked up): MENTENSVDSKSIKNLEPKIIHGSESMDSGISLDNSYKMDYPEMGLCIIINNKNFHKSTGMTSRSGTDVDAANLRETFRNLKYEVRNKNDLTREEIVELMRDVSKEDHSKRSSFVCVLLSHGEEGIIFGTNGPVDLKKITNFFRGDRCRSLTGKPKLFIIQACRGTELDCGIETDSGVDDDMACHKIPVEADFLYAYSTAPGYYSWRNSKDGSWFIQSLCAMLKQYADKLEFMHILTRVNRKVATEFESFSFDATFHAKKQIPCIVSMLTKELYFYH
Chain of Apoptosis regulator Bcl-2 (Homo sapiens) (P10415 whole entry, looked up): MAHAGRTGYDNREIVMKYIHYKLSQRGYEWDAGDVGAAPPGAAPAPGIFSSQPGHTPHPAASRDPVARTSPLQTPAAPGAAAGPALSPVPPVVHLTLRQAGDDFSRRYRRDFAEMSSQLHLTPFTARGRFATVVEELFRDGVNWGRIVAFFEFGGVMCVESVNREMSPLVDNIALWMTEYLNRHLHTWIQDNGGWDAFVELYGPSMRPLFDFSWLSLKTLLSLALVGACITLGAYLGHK
Chain of Broad substrate specificity ATP-binding cassette transporter ABCG2 (Homo sapiens) (Q9UNQ0 whole entry, looked up): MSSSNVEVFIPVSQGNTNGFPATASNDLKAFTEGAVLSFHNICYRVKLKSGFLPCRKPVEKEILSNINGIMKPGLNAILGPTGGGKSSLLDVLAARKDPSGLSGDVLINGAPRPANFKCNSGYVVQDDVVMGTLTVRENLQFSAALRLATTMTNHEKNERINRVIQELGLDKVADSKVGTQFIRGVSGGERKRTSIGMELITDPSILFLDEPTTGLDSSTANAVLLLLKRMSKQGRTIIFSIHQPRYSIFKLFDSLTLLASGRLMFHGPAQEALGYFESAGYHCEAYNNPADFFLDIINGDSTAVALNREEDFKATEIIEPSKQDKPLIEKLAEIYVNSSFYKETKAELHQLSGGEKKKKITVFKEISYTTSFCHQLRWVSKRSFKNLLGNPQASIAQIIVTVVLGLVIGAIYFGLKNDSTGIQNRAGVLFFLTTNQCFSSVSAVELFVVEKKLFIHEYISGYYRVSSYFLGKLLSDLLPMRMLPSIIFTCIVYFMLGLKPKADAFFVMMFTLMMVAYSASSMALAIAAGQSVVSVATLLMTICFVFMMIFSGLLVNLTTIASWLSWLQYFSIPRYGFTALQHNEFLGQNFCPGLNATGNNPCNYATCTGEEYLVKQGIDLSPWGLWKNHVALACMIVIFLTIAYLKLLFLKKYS

CC/C(=C(\c1ccccc1)c1ccc(OCCN(C)C)cc1)c1ccccc1
outcome [1]: inactive
AC50 [2]: 66.8 µM (active)
outcome [2]: inactive
AC50 [3]: 76.5 µM (active) and 77.8 µM (active)
AC50 [4]: 79.1 µM (active) and 16.7 µM (active)
AC50 [5]: 11.2 µM (active) and 23 µM (active)
AC50 [6]: 26.4 µM (active) and 25.1 µM (active)
AC50 [7]: 82.5 µM (active) and 93.4 µM (active)
outcome [8]: inactive
outcome [9]: inactive
AC50 [10]: 45.8 µM (active)
outcome [10]: inactive
AC50 [11]: 21.5 µM (active) and 23.7 µM (active)
outcome [12]: inactive
outcome [13]: inactive
AC50 [14]: 71.2 µM (active)
outcome [14]: inactive
AC50 [15]: 22.4 µM (active) and 27 µM (active)
AC50 [16]: 74.6 µM (active)
outcome [16]: inactive
outcome [17]: inactive
outcome [18]: inactive
AC50 [19]: 92.5 µM (active)
outcome [19]: inactive
AC50 [20]: 66.4 µM (active)
outcome [20]: inactive

C=C(C)C(N)=O
outcome [1]: inactive
outcome [2]: inactive
outcome [3]: inactive
outcome [4]: inactive
outcome [5]: inactive
outcome [6]: inactive
outcome [7]: inactive
outcome [8]: inactive
outcome [9]: inactive
outcome [10]: inactive
outcome [11]: inactive
outcome [12]: inactive
outcome [13]: inactive
outcome [14]: inactive
outcome [15]: inactive
outcome [16]: inactive
outcome [17]: inactive
outcome [18]: inactive
outcome [19]: inactive
outcome [20]: inactive

COC(=O)c1ccc(C(=O)OC)cc1
outcome [1]: inactive
outcome [2]: inactive
outcome [3]: inactive
outcome [4]: inactive
outcome [5]: inactive
outcome [6]: inactive
outcome [7]: inactive
outcome [8]: inactive
outcome [9]: inactive
outcome [10]: inactive
outcome [11]: inactive
outcome [12]: inactive
outcome [13]: inactive
outcome [14]: inactive
outcome [15]: inactive
outcome [16]: inactive
outcome [17]: inactive
outcome [18]: inactive
outcome [19]: inactive
outcome [20]: inactive
